Assay results reported in PubChem BioAssay (NCI).
About 83,000 compounds went through this panel and 20% of them were active in at least one assay; those are over-represented in the sample as a whole.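 Single-concentration screen, 48 h exposure, 96-well plates. Endpoint: percent growth. Below 10 = active.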 The source made the active and inactive calls.

Tests used:
Assay in all cases: NCI-60 one-dose screen, 48 h (100 = growth as untreated, 0 = no growth, -100 = all killed)
Conditions in all cases: 10 µM unless noted
SK-MEL-2 melanoma = tested on: SK-MEL-2 melanoma
EKVX NSCLC = tested on: EKVX NSCLC
SN12C renal = tested on: SN12C renal
UO-31 renal = tested on: UO-31 renal
TK-10 renal = tested on: TK-10 renal
ACHN renal = tested on: ACHN renal
CAKI-1 renal = tested on: CAKI-1 renal
A498 renal = tested on: A498 renal
CCRF-CEM leukemia = tested on: CCRF-CEM leukemia
MOLT-4 leukemia = tested on: MOLT-4 leukemia
SR leukemia = tested on: SR leukemia
RPMI-8226 leukemia = tested on: RPMI-8226 leukemia
OVCAR-8 ovarian = tested on: OVCAR-8 ovarian
OVCAR-5 ovarian = tested on: OVCAR-5 ovarian
OVCAR-4 ovarian = tested on: OVCAR-4 ovarian
SK-OV-3 ovarian = tested on: SK-OV-3 ovarian
IGROV1 ovarian = tested on: IGROV1 ovarian
OVCAR-3 ovarian = tested on: OVCAR-3 ovarian
HS 578T breast = tested on: HS 578T breast
NCI/ADR-RES ovarian = tested on: NCI/ADR-RES ovarian

Measured: growth

Cc1ccc(C23CCC(=O)N2CCc2cncn23)cc1 (stereo not given)
inactive: SK-MEL-2 melanoma 107% | EKVX NSCLC 104% | SN12C renal 99% | UO-31 renal 96.8% | TK-10 renal 91.7% | ACHN renal 105% | CAKI-1 renal 107% | A498 renal 96.8% | CCRF-CEM leukemia 95.1% | MOLT-4 leukemia 104% | SR leukemia 126% | RPMI-8226 leukemia 100% | OVCAR-8 ovarian 97.2% | OVCAR-5 ovarian 96.3% | OVCAR-4 ovarian 108% | SK-OV-3 ovarian 92.8% | IGROV1 ovarian 93.6% | OVCAR-3 ovarian 113% | HS 578T breast 101% | NCI/ADR-RES ovarian 107%

C#CCOc1cccc(Nc2c(Cl)c(CCl)nc3ccc(Oc4ccccc4)cc23)c1
active: SN12C renal 5.93% | CCRF-CEM leukemia 9.4%
inactive: SK-MEL-2 melanoma 37.4% | EKVX NSCLC 76.5% | UO-31 renal 61.7% | TK-10 renal 76.5% | ACHN renal 63.5% | CAKI-1 renal 76.1% | A498 renal 99.7% | MOLT-4 leukemia 14% | SR leukemia 10.4% | RPMI-8226 leukemia 24.5% | OVCAR-8 ovarian 24.8% | OVCAR-5 ovarian 82.7% | OVCAR-4 ovarian 75% | SK-OV-3 ovarian 109% | IGROV1 ovarian 43.2% | OVCAR-3 ovarian 31.6% | HS 578T breast 74.9% | NCI/ADR-RES ovarian 60.2%

CC1(C)C2=C(C(=O)N1Cc1ccccc1)C(c1ccco1)N(C(=O)C1CCC1)CCN2 (stereo not given)
inactive: SK-MEL-2 melanoma 94.3% | EKVX NSCLC 97.4% | SN12C renal 93.4% | UO-31 renal 90.5% | TK-10 renal 93.9% | ACHN renal 111% | CAKI-1 renal 91.9% | A498 renal 113% | CCRF-CEM leukemia 105% | MOLT-4 leukemia 102% | SR leukemia 94.9% | RPMI-8226 leukemia 106% | OVCAR-8 ovarian 115% | OVCAR-5 ovarian 95.6% | OVCAR-4 ovarian 97.1% | SK-OV-3 ovarian 103% | IGROV1 ovarian 103% | OVCAR-3 ovarian 107% | HS 578T breast 121% | NCI/ADR-RES ovarian 100%

O=S(=O)(Nc1ccc(Br)cc1)c1ccc(-c2cnc(C3CC3)o2)cc1
active: A498 renal -6.87% | CCRF-CEM leukemia 7.7% | OVCAR-3 ovarian -7.12% | HS 578T breast -8.02% | NCI/ADR-RES ovarian -2.19%
inactive: SK-MEL-2 melanoma 33.6% | EKVX NSCLC 53% | SN12C renal 33.8% | UO-31 renal 42.3% | TK-10 renal 64.1% | ACHN renal 30.8% | CAKI-1 renal 40.6% | MOLT-4 leukemia 15.8% | SR leukemia 12.7% | RPMI-8226 leukemia 13.9% | OVCAR-8 ovarian 41.5% | OVCAR-5 ovarian 51% | OVCAR-4 ovarian 67.8% | SK-OV-3 ovarian 35.5% | IGROV1 ovarian 36.1%

O=C1CC2C=CCN2C=C1NC(=O)c1ccccc1 (stereo not given)
inactive: SK-MEL-2 melanoma 118% | EKVX NSCLC 94.6% | SN12C renal 99.5% | UO-31 renal 98.2% | TK-10 renal 93.5% | ACHN renal 104% | CAKI-1 renal 101% | A498 renal 102% | CCRF-CEM leukemia 109% | MOLT-4 leukemia 96.3% | SR leukemia 88.7% | RPMI-8226 leukemia 112% | OVCAR-8 ovarian 114% | OVCAR-5 ovarian 97.4% | OVCAR-4 ovarian 109% | SK-OV-3 ovarian 113% | IGROV1 ovarian 106% | OVCAR-3 ovarian 105% | HS 578T breast 115% | NCI/ADR-RES ovarian 103%

CC(C)(C)n1cc(-c2ccnc(NCCNS(=O)(=O)c3ccc(C(F)(F)F)cc3)c2)c(-c2ccccc2)n1
inactive: SK-MEL-2 melanoma 105% | EKVX NSCLC 73.9% | SN12C renal 86% | UO-31 renal 58.9% | TK-10 renal 104% | ACHN renal 102% | CAKI-1 renal 90.6% | A498 renal 61.7% | CCRF-CEM leukemia 74.6% | MOLT-4 leukemia 72.2% | SR leukemia 35.9% | RPMI-8226 leukemia 81.1% | OVCAR-8 ovarian 89.2% | OVCAR-5 ovarian 108% | OVCAR-4 ovarian 84.8% | SK-OV-3 ovarian 97.8% | IGROV1 ovarian 97.3% | OVCAR-3 ovarian 94.5% | HS 578T breast 99.6% | NCI/ADR-RES ovarian 91.5%

COc1cc2c(cc1-c1c(C)noc1C)ncc1nc(C3CCOCC3)n(C3CCC(OC(F)F)CC3)c12 (stereo not given)
inactive: SK-MEL-2 melanoma 63.5% | EKVX NSCLC 60.9% | SN12C renal 79.8% | UO-31 renal 14.5% | TK-10 renal 21.4% | ACHN renal 54.2% | CAKI-1 renal 42.6% | A498 renal 41.7% | CCRF-CEM leukemia 58.9% | MOLT-4 leukemia 68.6% | SR leukemia 36.4% | RPMI-8226 leukemia 18% | OVCAR-8 ovarian 69.1% | OVCAR-5 ovarian 71% | OVCAR-4 ovarian 48.8% | SK-OV-3 ovarian 17.3% | IGROV1 ovarian 55.7% | OVCAR-3 ovarian 44.7% | HS 578T breast 54.9% | NCI/ADR-RES ovarian 53.7%

COc1ccc(C(=O)C2OC3=C(C(=O)CC(C)(C)C3)C2c2cccc(Oc3ccccc3)c2)cc1 (stereo not given)
inactive: SK-MEL-2 melanoma 93.4% | EKVX NSCLC 85% | SN12C renal 89.5% | UO-31 renal 74% | TK-10 renal 91.5% | ACHN renal 91.8% | CAKI-1 renal 81.7% | A498 renal 62.9% | CCRF-CEM leukemia 84% | MOLT-4 leukemia 83.4% | SR leukemia 71.2% | RPMI-8226 leukemia 85.7% | OVCAR-8 ovarian 88.9% | OVCAR-5 ovarian 97.6% | OVCAR-4 ovarian 86.3% | SK-OV-3 ovarian 91.4% | IGROV1 ovarian 95.9% | OVCAR-3 ovarian 103% | HS 578T breast 93.4% | NCI/ADR-RES ovarian 92.7%
